G9a inh – qHTS Assay for Inhibitors of Histone Lysine Methyltransferase G9a; actives 8.8% (n = 350,000); Histone-lysine N-methyltransferase EHMT2 (Homo sapiens), Q96KQ7; AID 504332, 2011; Potency, µM (series often up to 102 µM), most hits filed as inhibitors; G9a H3K9 monomethylation, AlphaScreen, 2 h; note: nearly all actives have a fitted effect of over 75% in size
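Quantitative HTS format: methyltransferase activity on a biotin-tagged H3K9 peptide is measured by AlphaScreen, using a rabbit anti-monomethyl-H3K9 antibody with streptavidin donor and anti-IgG acceptor beads. Final levels are 20 nM enzyme, 500 nM peptide, 20 uM SAM; 2 h RT.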
HP1b chromo inh – HTS for Inhibitors of HP1-beta Chromodomain Interactions with Methylated Histone Tails; Chromobox protein homolog 1 (Homo sapiens), P83916; AlphaScreen HP1-beta / biotin-H3K9me3 peptide binding; Potency, µM (highest dose often 114 µM), most hits filed as inhibitors; actives 0.56% (n = 390,000); AID 540317, 2011; note: nearly all actives have a fitted effect of over 70% in size
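AlphaScreen: HP1-beta (50 nM) preformed 30 min with biotin-H3(1-18)K9me3 peptide (50 nM) in PBS pH 7.4, 0.01% Tween-20. Compound added for 30 min at RT, then streptavidin donor/nickel chelate acceptor beads (10 ug/mL) for 30 min.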
Sfp inh – qHTS Assay for Inhibitors of Bacillus subtilis Sfp phosphopantetheinyl transferase (PPTase); Biochemical Sfp PPTase activity, qHTS; Potency, µM, actives largely listed as inhibitors; actives 3.5% (n = 310,000); AID 1490, 2009;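 note: the enzyme is Sfp with the accession as filed and its product quenches rhodamine fluorescence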
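With Hepes-Na pH 7.6 buffer containing 10 mM MgCl2, Sfp (15 nM) modified BHQ-2-YbbR (12.5 uM) using rhodamine-CoA (5 uM). Two reads 30 minutes apart at 525/598 nm yielded each well's rate.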
L3MBTL1 block – qHTS Assay for the Inhibitors of L3MBTL1. Lethal(3)malignant brain tumor-like protein 1 (Homo sapiens), Q9Y468. AlphaScreen L3MBTL1–H3K9me1 peptide binding. Potency, µM (series often up to 57.1 µM), usual class: inhibitors. actives 0.66% (n = 230,000). AID 485360, 2010; note: nearly all actives have a fitted effect of over 60% in size
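AlphaScreen proximity signal between nickel-chelate acceptor and streptavidin donor beads (final 10 ug/mL) reports binding of 50 nM L3MBTL1 to 75 nM biotin-H3 K9me1 peptide; complex incubated with compounds 30 min at room temperature; cefsulodin titration as control.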
JMJD2A Tudor inh – qHTS Assay for Inhibitors of JMJD2A-Tudor Domain | actives 4.4% (n = 390,000) | Potency, µM (top dose mostly 114 µM), most hits filed as inhibitors | AID 504339, 2011 | AlphaScreen JMJD2A-Tudor / H3K4me3 peptide binding; note: nearly all actives have a fitted effect of over 50% in size
Target sequence (O75164 whole entry, looked up, the tested form may be a part): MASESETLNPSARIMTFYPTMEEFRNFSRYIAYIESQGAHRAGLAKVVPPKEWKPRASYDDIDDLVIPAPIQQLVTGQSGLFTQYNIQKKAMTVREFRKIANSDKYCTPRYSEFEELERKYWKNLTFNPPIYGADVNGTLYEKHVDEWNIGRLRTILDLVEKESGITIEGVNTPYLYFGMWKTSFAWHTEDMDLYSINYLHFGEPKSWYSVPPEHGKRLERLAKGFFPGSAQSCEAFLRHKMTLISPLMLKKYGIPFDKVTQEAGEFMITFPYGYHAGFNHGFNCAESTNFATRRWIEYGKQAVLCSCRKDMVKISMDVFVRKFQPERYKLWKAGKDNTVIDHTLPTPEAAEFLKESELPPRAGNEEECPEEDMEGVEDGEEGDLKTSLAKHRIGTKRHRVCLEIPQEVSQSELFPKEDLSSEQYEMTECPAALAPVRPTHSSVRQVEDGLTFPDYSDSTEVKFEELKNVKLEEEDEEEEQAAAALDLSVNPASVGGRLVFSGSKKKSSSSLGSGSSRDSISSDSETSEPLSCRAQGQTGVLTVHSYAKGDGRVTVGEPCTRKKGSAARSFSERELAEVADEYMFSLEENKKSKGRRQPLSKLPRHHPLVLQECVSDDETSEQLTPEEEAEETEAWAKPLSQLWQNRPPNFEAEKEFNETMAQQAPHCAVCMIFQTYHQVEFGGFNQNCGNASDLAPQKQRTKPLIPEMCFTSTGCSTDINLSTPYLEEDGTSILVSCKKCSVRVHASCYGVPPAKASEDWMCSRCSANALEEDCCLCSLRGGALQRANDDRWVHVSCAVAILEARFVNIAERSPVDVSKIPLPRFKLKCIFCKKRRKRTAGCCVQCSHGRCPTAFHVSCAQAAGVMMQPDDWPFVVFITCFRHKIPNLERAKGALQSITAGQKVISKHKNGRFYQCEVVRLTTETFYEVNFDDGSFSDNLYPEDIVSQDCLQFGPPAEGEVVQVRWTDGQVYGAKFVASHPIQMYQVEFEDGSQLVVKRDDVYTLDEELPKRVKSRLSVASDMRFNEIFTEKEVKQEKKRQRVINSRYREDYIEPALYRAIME
BAZ2B inh – qHTS Assay for Inhibitors of BAZ2B; Bromodomain adjacent to zinc finger domain protein 2B (Homo sapiens), Q9UIF8; AlphaScreen BAZ2B-H3K14Ac peptide displacement; Potency, µM (top dose mostly 114 µM), most hits filed as inhibitors; actives 4.4% (n = 360,000); note: nearly all actives have a fitted effect of over 60% in size
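Inhibition is scored as reduced AlphaScreen emission. The BAZ2B/b-H3(5-23)K14Ac complex (50 nM each) in PBS pH 7.4, 0.01% Tween-20 meets compound (up to 110 uM) for 30 min at RT before bead addition.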
Numbers stand for hits; [ ] = dose if it differs, or a comment. Shown are actives, neighbours in structure and some others; about 12% of the full set was active somewhere. Calls come from the whole dose curve; as a rule, active = well fitted curve in the direction sought with a large enough effect; inconclusive = small, poorly fitted or top-dose-only effect, or another doubt; inactive = no such curve, though single readings can be large; an effect the other way counts as inactive or inconclusive.

For O=C(C1CCN(S(=O)(=O)Cc2ccccc2)CC1)N1CCN(c2ccccc2)CC1 the results were G9a inh inactive, HP1b chromo inh inactive, JMJD2A Tudor inh inactive and BAZ2B inh inactive.
For COc1ccc(C(C)=O)cc1COC(=O)CNC(=O)c1ccc(F)cc1 the results were G9a inh inactive, HP1b chromo inh inactive, Sfp inh inactive, L3MBTL1 block inactive, JMJD2A Tudor inh inactive and BAZ2B inh inactive.
For CCOC(=O)N1CCC(NC(=S)Nc2ccc3nc(N4CCN(C)CC4)cc(C)c3c2)CC1 the results were G9a inh inconclusive, HP1b chromo inh inactive, Sfp inh inactive, JMJD2A Tudor inh inactive and BAZ2B inh inactive.
Screening O=C(NCc1ccco1)c1cnn2c(C(F)(F)F)cc(-c3ccccc3)nc12 returned G9a inh inactive[12.7 µM], HP1b chromo inh inactive, Sfp inh 25.1µM, L3MBTL1 block inactive, JMJD2A Tudor inh inactive and BAZ2B inh inactive.
Screening Cc1ccc(C(=O)COC(=O)c2cc(-c3ccc(Cl)cc3)nc3ccccc23)cc1 returned G9a inh inactive, HP1b chromo inh inactive, JMJD2A Tudor inh inactive and BAZ2B inh inactive.
`Fc1cccc(NC(=S)NNc2ccccc2)c1` gave G9a inh 50µM, HP1b chromo inh inconclusive, Sfp inh inactive, JMJD2A Tudor inh 56µM and BAZ2B inh 40µM.
Screening Cc1ccc(O)c(N=NC2=C(O)CC(C)(C)CC2=O)c1 returned G9a inh inconclusive, HP1b chromo inh inactive, Sfp inh inactive, L3MBTL1 block 28µM, JMJD2A Tudor inh 56µM and BAZ2B inh 32µM.
CCCCOc1cccc(NC(=O)c2cccc(C(=O)Nc3cccc(OCCCC)c3)c2)c1 was read as G9a inh inactive, HP1b chromo inh inactive, JMJD2A Tudor inh inactive and BAZ2B inh inactive.
Cc1ccc(NC2CCCN(C(=O)c3ccccc3N3CCOCC3)C2)cc1C (configuration not stated) was read as G9a inh inconclusive, HP1b chromo inh inactive, Sfp inh inactive, JMJD2A Tudor inh inactive and BAZ2B inh inactive.
O=C(Cn1cnc2nc3c(cc2c1=O)CCCC3)Nc1ccc(F)cc1Cl was read as G9a inh inactive, HP1b chromo inh inactive, JMJD2A Tudor inh inactive and BAZ2B inh inactive.
O=C(Nc1nc2ccccc2n1CCN1CCCC1)C1CCCCC1 was read as G9a inh inactive[12.7 µM], HP1b chromo inh inactive, Sfp inh inactive, JMJD2A Tudor inh inactive and BAZ2B inh 50µM.
`O=S(=O)(Cc1ccc(Cl)cc1)N1CCN(Cc2ccccc2)CC1` gave G9a inh inconclusive, HP1b chromo inh inactive, Sfp inh inactive, L3MBTL1 block inactive, JMJD2A Tudor inh inactive and BAZ2B inh inactive.
CCCCOc1ccc(/C(O)=C2/C(=O)C(=O)N(Cc3cccnc3)C2c2ccncc2)c(C)c1 (configuration not stated) was read as G9a inh 44.7µM, HP1b chromo inh inactive, Sfp inh inactive, L3MBTL1 block inactive, JMJD2A Tudor inh inactive and BAZ2B inh inactive.
For CCCCN(CCCC)C1=C(C(=O)c2ccccc2)N(C)S(=O)(=O)c2ccccc21 the results were G9a inh inconclusive, HP1b chromo inh inactive, JMJD2A Tudor inh inactive and BAZ2B inh inactive.
`CC(C)NC(=S)N1CCN(Cc2ccc3c(c2)OCO3)CC1` gave G9a inh inactive[12.7 µM], HP1b chromo inh inactive, Sfp inh inactive, L3MBTL1 block inactive, JMJD2A Tudor inh inactive and BAZ2B inh inactive.
`O=C(CNC(=O)c1ccncc1)N/N=C/c1ccc(O)cc1O` gave G9a inh inactive, HP1b chromo inh inactive, Sfp inh inactive, L3MBTL1 block inactive, JMJD2A Tudor inh inconclusive and BAZ2B inh inconclusive.
For Cc1ccc(OCC(=O)Nc2ccc(OCc3cc(=O)n4cccc(C)c4n3)cc2)cc1C the results were G9a inh inactive, HP1b chromo inh inactive, JMJD2A Tudor inh inactive and BAZ2B inh inactive.
`COCCNC(=S)N/N=C(\C)c1ccc(O)cc1` gave G9a inh inactive, HP1b chromo inh inactive, Sfp inh inactive, L3MBTL1 block inactive, JMJD2A Tudor inh inactive and BAZ2B inh inactive.
Screening O=C(CN1C(=O)NC2(CCCC2)C1=O)c1ccc(Cl)s1 returned G9a inh 79µM, HP1b chromo inh inactive, L3MBTL1 block inactive, JMJD2A Tudor inh inactive and BAZ2B inh inactive.
`COCCCNC(=O)c1oc2ccc(S(=O)(=O)N3CCOCC3)cc2c1C` gave G9a inh inactive, HP1b chromo inh inactive, Sfp inh inactive, JMJD2A Tudor inh 89.1µM and BAZ2B inh inactive.
For CCOc1ccc(C2c3c(oc4cc(C)c(C)cc4c3=O)C(=O)N2CCCN2CCOCC2)cc1 (configuration not stated) the results were G9a inh 28µM, HP1b chromo inh inactive, Sfp inh 50µM, JMJD2A Tudor inh inactive and BAZ2B inh inactive.
For COc1ccc(N2CCN(S(=O)(=O)CCNC(=O)c3ccc(Br)o3)CC2)cc1 the results were G9a inh 79µM, HP1b chromo inh inactive, Sfp inh inactive, JMJD2A Tudor inh inactive and BAZ2B inh inactive.
`CNC(=O)c1nnsc1S(=O)c1ccc(Cl)cc1` (configuration not stated) gave G9a inh 35.5µM, HP1b chromo inh inactive, Sfp inh 12.6µM, L3MBTL1 block inactive, JMJD2A Tudor inh inactive and BAZ2B inh inactive.
Cc1sc2nc(SCC(=O)NCc3ccco3)n(Cc3ccccc3)c(=O)c2c1C was read as G9a inh 50.1µM, HP1b chromo inh inactive, Sfp inh inconclusive, JMJD2A Tudor inh inactive and BAZ2B inh inactive.
`N#Cc1ccc(C(=O)Nc2nnc(-c3ccco3)o2)cc1` gave G9a inh inactive, HP1b chromo inh inactive, Sfp inh inactive, L3MBTL1 block inactive, JMJD2A Tudor inh 79µM and BAZ2B inh 18µM.
Cc1ccc(NC(=O)CSc2n[nH]c(-c3ccc(F)cc3)n2)cc1F was read as G9a inh inactive, HP1b chromo inh inactive, JMJD2A Tudor inh inactive and BAZ2B inh inactive.
`Nc1nc(SCC(=O)C23CC4CC(CC(C4)C2)C3)n[nH]1` gave G9a inh 35µM, HP1b chromo inh inactive, Sfp inh inactive, L3MBTL1 block inactive, JMJD2A Tudor inh inactive and BAZ2B inh inactive.
For Cc1cccc(N2CCN(C(=O)c3ccc4c(c3)c(C)c(C)n4C)CC2C)c1 (configuration not stated) the results were G9a inh 45µM, HP1b chromo inh 40µM, Sfp inh inactive, JMJD2A Tudor inh 28µM and BAZ2B inh 22µM.
For CC1CCN(c2ccc(C(=O)Nc3ccc4c(c3)OCO4)cc2[N+](=O)[O-])CC1 the results were G9a inh inconclusive, HP1b chromo inh inconclusive, Sfp inh inactive, L3MBTL1 block inactive, JMJD2A Tudor inh inconclusive and BAZ2B inh inconclusive.
